A short description of the assay: NCI Yeast Anticancer Drug Screen. Data for the wt1 strain (AID 149).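 Also: 0% = growth of vehicle-treated wt1 cultures.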 To be noted: S. cerevisiae wt1 strain (SPY 50644) growth inhibition, hits give high values. The procedure:
Growth inhibition of yeast strains with defined genetic alterations is measured as a screen for potential anti-cancer activity. Selected strains with alterations in DNA damage repair or cell cycle control were exposed to compounds and growth inhibition was measured relative to vehicle treated controls. The strain used in this assay is wt1

SMILES strings stand for the structures. Compounds without any hit were thinned out: in the full panel of roughly 79,000, 15% have a hit. Unmarked numbers belong to inactive results. The source made the active and inactive calls. Rule as the data show it: active = growth inhibition above about 70%; inactive = the rest.

`Nc1ccccc1C(=O)OCCc1ccccc1`: the growth inhibition was -25% (at 1.2 µM); -6% (at 3.7 µM); -23% (at 11.0 µM); -26% (at 33.0 µM); 92% (active) (at 100.0 µM).

Consider `Nc1nc(-c2ccccc2)c(-c2ccccc2)[se]1`, for which the growth inhibition (at 1.2 µM) was -2%; the growth inhibition (at 3.7 µM) was -1%; the growth inhibition (at 11.0 µM) was -1%; the growth inhibition (at 33.0 µM) is -2%; the growth inhibition (at 100.0 µM) was 3%.

As for `CS(=O)(=O)OCCN(CCOS(C)(=O)=O)c1ccc(C=O)cc1`, the growth inhibition by setting is: (at 1.2 µM) 0%; (at 3.7 µM) -19%; (at 11.0 µM) 10%; (at 33.0 µM) 28%; (at 100.0 µM) 49%.

Turning to `CCCCCNC(=O)c1c(O)[nH]c(=S)[nH]c1=O`, the growth inhibition by setting is: (at 1.2 µM) -3%; (at 3.7 µM) 9%; (at 11.0 µM) 15%; (at 33.0 µM) 68%; (at 100.0 µM) 88% (active).

Regarding `O=C1c2ccc3ccccc3c2CCC1N1CCCCC1` (stereo not given), the growth inhibition runs as follows: (at 1.2 µM) 3%; (at 3.7 µM) 11%; (at 11.0 µM) 9%; (at 33.0 µM) 27%; (at 100.0 µM) 97% (active).

For the compound `OC(c1ccc(Br)cc1)C(Cl)(Cl)Cl` (stereo not given), the growth inhibition (at 1.2 µM) is -13%; the growth inhibition (at 3.7 µM) was -11%; the growth inhibition (at 11.0 µM) is -1%; the growth inhibition (at 33.0 µM) is 89% (active); the growth inhibition (at 100.0 µM) was 99% (active).

With `CC1CCCN(CCc2ccccc2)CC1` (stereo not given), the growth inhibition was 2% (at 1.2 µM); 8% (at 3.7 µM); 8% (at 11.0 µM); 7% (at 33.0 µM); 5% (at 100.0 µM).

In the case of `Nc1ccc(Cl)cc1C(=O)c1ccccc1`, the growth inhibition reads like this: (at 1.2 µM) -20%; (at 3.7 µM) -10%; (at 11.0 µM) -10%; (at 33.0 µM) 39%; (at 100.0 µM) 98% (active).

Values taken from PubChem BioAssay (NCI).
